Experimental data reported in PubChem BioAssay (Tox21).
Results filed as inconclusive are left out. The source made the active and inactive calls. Unless noted, the call rests on the fitted dose curve; in most records, active means well fitted curve in the direction sought with a large enough effect in the repeat runs; inconclusive means weak or mixed curves; inactive means no such curve, though single readings can be large; an effect the other way counts as inactive or inconclusive.

Assays:
[1] = qHTS assay to identify small molecule antagonists of the estrogen related receptor signaling pathway with the pleiotropic PPARgamma coactivator (PGC) from Tox21 10K library - cell viability counter screen (AID 1224840; active means well fitted cell-killing curve with a large enough effect in the repeat runs, not every such curve was filed as active; further: nearly all actives have a fitted effect of over 40% in size)
Summary of the method: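 Here the PGC/ERR cells serve as a cytotoxicity control: they are exposed to compounds for 17.5 hours at 37 C, and live-cell signal is quantified using CellTiter-Fluor fluorescence.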

[2] = qHTS assay to identify small molecule agonists of the hypoxia (HIF-1) signaling pathway - cell viability counter screen (AID 1224844; calls by dose curve; further: nearly all actives have a fitted effect of over 50% in size)
Summary of the method: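 Multiplexed with the HRE beta-lactamase assay, this viability read used CellTiter-Glo luminescence (30 min, RT) on HRE-bla ME-180 cells treated 17 hrs with compounds in 0.5% dialyzed FBS medium.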

[3] = qHTS assay to identify small molecule agonists of H2AX (AID 1224845; active means well fitted activation curve with a large enough effect in the signal ratio in the repeat runs, not every such curve was filed as active; the % refers to the signal ratio)
Summary of the method: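 Wild-type CHO-K1 cells plated overnight, then exposed 3 hr at 37C to compounds at 15 concentrations (0.76% DMSO). Lysed, then HTRF anti-pH2AX(S139)-cryptate/anti-H2AX-d2 detection after 24 hr at room temperature; emissions 665 and 620 nm.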

[4] = qHTS assay to identify small molecule agonists of the hypoxia (HIF-1) signaling pathway (AID 1224846; active means well fitted activation curve with a large enough effect in the signal ratio in the repeat runs, not every such curve was filed as active; the % refers to the signal ratio)
Summary of the method: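 Hypoxia-pathway activation was scored as increased beta-lactamase from an HRE-controlled reporter in ME-180 cells; plated at 2,000 cells per well with 0.5% dialyzed FBS, they were exposed 17 hrs to compounds and then given CCF4-AM.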

[5] = qHTS assay to identify small molecule agonists of H2AX - cell viability counter screen (AID 1224847; calls by dose curve; further: top concentration of the series differs between compounds; nearly all actives have a fitted effect of over 30% in size)
Summary of the method: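 Read-out: CellTiter-Glo luminescence, 30 min RT. Cells: wild-type CHO-K1, 1000/well, 10% FBS, plated overnight at 37C. Treatment: 15 concentrations, 3 hr, 37C, 0.76% DMSO.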

[6] = qHTS RealTime-Glo MT Cell Viability Assay in HepG2 cells - 24 hour (AID 1224867); further: nearly all actives have a fitted effect of over 50% in size
Summary of the method: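 HepG2 suspension premixed with RealTime-Glo reagents is plated at 600 cells per well and left 5 h at 37 C/5% CO2. Compounds in DMSO then go in, and bioluminescence reflecting viable cell number is recorded over 40 h.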

[7] = qHTS RealTime-Glo MT Cell Viability Assay in HEK293 cells - 32 hour (AID 1224868); further: top concentration of the series differs between compounds; nearly all actives have a fitted effect of over 50% in size
Summary of the method: (§1)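 Reads taken at 0, 8, 16, 24, 32 and 40 h from the same wells. HEK293 cells (600/well) carried RealTime-Glo reagents from seeding, with compound added after a 5 h settle at 37 C.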

[8] = A CellTox Green Cytotoxicity Assay to monitor cytotoxicity in HEK293 cells - 0 hour (AID 1224869); further: nearly all actives have a fitted effect of over 50% in size
Summary of the method: (§2)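 Seeding of HEK293 cells together with cytotoxicity dye preceded a 5 h incubation at 37 C/5% CO2. Test compounds in DMSO were then added and fluorescence monitored across 40 h.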

[9] = qHTS RealTime-Glo MT Cell Viability Assay in HepG2 cells - 40 hour (AID 1224870); further: nearly all actives have a fitted effect of over 50% in size
Summary of the method: (§3)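 HepG2 cells mixed with RealTime-Glo MT reagents (NanoLuc plus cell-permeant prosubstrate) were seeded at 600 cells/well, incubated 5 h at 37 C/5% CO2, then pinned with compounds in DMSO; nonlytic luminescence tracked viability during 40 h treatment.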

[10] = A CellTox Green Cytotoxicity Assay to monitor cytotoxicity in HEK293 cells - 40 hour (AID 1224871); further: nearly all actives have a fitted effect of over 45% in size
Summary of the method: as §2

[11] = qHTS RealTime-Glo MT Cell Viability Assay in HEK293 cells - 16 hour (AID 1224872)
Summary of the method: as §1

[12] = qHTS RealTime-Glo MT Cell Viability Assay in HepG2 cells - 8 hour (AID 1224873); further: nearly all actives have a fitted effect of over 55% in size
Summary of the method: as §3

[13] = qHTS RealTime-Glo MT Cell Viability Assay in HEK293 cells - 40 hour (AID 1224874); details: RealTime-Glo luminescence; max response: hits give low values; further: nearly all actives have a fitted effect of over 50% in size
Summary of the method: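 Tox21 screen in HEK293 using RealTime-Glo MT chemistry, with cells and reagent co-dispensed. Luminescence proportional to viable cell number was captured at intervals during 40 h compound exposure at 37 C.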

[14] = A CellTox Green Cytotoxicity Assay to monitor cytotoxicity in HEK293 cells - 24 hour (AID 1224875); further: series mostly up to about 77 µM; nearly all actives have a fitted effect of over 45% in size
Summary of the method: as §2

[15] = target: Thyrotropin receptor (Homo sapiens) (UniProt P16473); assay: qHTS assay to identify small molecule agonists of the thyroid stimulating hormone receptor (TSHR) signaling pathway (AID 1224843; calls by dose curve; further: nearly all actives have a fitted effect of over 45% in size)
Summary of the method: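 TSHR-expressing HEK293 cells (800 per well) were exposed to compounds for 30 min at room temperature. cAMP was then detected by HTRF competition with cAMP-d2 and anti-cAMP cryptate, read after 1 h at room temperature. Fifteen concentrations, triplicate.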
On the % scale 0 is the no-effect control and ±100 the full control effect.

Thyrotropin receptor (Homo sapiens), sequence (P16473 whole entry, looked up): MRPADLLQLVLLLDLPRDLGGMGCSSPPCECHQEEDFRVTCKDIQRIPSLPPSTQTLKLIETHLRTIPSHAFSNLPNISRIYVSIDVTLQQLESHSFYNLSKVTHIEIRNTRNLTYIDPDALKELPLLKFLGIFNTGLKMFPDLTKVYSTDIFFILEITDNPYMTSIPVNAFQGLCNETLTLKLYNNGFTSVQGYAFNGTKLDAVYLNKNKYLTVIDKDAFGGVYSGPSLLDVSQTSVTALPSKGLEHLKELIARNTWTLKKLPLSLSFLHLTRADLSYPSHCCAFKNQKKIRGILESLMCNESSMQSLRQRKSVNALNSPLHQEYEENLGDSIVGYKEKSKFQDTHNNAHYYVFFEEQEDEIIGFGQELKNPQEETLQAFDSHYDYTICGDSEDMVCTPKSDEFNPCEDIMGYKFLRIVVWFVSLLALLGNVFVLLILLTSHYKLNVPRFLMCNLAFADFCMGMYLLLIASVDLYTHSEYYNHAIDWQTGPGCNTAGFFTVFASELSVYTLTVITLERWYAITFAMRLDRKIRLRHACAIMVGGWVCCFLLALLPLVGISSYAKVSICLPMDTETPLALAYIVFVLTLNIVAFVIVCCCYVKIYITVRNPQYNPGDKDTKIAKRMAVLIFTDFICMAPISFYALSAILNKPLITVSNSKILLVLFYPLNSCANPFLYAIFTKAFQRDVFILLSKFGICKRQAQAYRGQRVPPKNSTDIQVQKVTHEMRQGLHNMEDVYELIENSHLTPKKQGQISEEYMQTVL

CC(Oc1cc(Cl)ccc1Cl)C(=O)O (centres undefined)
inactive: outcome [1] | outcome [2] | outcome [3] | outcome [4] | outcome [5] | outcome [6] | Potency [7] | Potency [8] | outcome [9] | Potency [10] | Potency [11] | outcome [12] | max response [13] -5.27% | Potency [14]

CCC(C)C(C)=O (centres undefined)
inactive: outcome [1] | outcome [15] | outcome [2] | outcome [3] | outcome [4] | outcome [5] | outcome [6] | Potency [7] | outcome [9] | Potency [10] | Potency [11] | outcome [12] | max response [13] 0.997% | Potency [14]

CC1CC(=O)CC(C)(C)C1 (centres undefined)
inactive: outcome [1] | outcome [15] | outcome [3] | outcome [5] | outcome [6] | Potency [7] | Potency [8] | outcome [9] | Potency [10] | Potency [11] | outcome [12] | max response [13] -1.21% | Potency [14]

O=C(CN1CCNCC1)NC1CCCCC1
inactive: outcome [1] | outcome [15] | outcome [2] | outcome [3] | outcome [4] | outcome [5] | outcome [6] | Potency [7] | outcome [9] | Potency [10] | Potency [11] | outcome [12] | max response [13] 0.0212% | Potency [14]

C=CC/C=C/C
inactive: outcome [1] | outcome [15] | outcome [3] | outcome [6] | Potency [7] | Potency [8] | outcome [9] | Potency [10] | Potency [11] | outcome [12] | max response [13] -0.772% | Potency [14]

CC(=O)O[C@@H]1CC2CCC1(C)C2(C)C (some centres undefined)
inactive: outcome [1] | outcome [15] | outcome [2] | outcome [3] | outcome [4] | outcome [6] | Potency [7] | Potency [8] | outcome [9] | Potency [10] | Potency [11] | max response [13] 5.83%

CSc1cnccn1
inactive: outcome [1] | outcome [15] | outcome [2] | outcome [3] | outcome [5] | outcome [6] | outcome [9] | Potency [10] | Potency [11] | outcome [12] | Potency [14]

Cc1ccc(C)c([N+](=O)[O-])c1
inactive: outcome [1] | outcome [15] | outcome [3] | outcome [5] | outcome [6] | Potency [7] | outcome [9] | Potency [10] | Potency [11] | outcome [12] | max response [13] 12.1%

CC(=O)CCc1ccc(OC(C)=O)cc1
inactive: outcome [1] | outcome [15] | outcome [2] | outcome [3] | outcome [4] | outcome [5] | outcome [6] | Potency [7] | outcome [9] | Potency [10] | Potency [11] | max response [13] 2.75%

O/N=C/C=N/O
inactive: outcome [1] | outcome [15] | outcome [2] | outcome [4] | outcome [5] | Potency [7] | outcome [9] | Potency [10] | Potency [11] | outcome [12] | max response [13] 0.715% | Potency [14]

OCC(O)CN1CCN(c2ccccc2)CC1 (centres undefined)
inactive: outcome [1] | outcome [15] | outcome [2] | outcome [3] | outcome [6] | Potency [7] | Potency [8] | outcome [9] | Potency [10] | Potency [11] | max response [13] 1.76% | Potency [14]

O=C[O][Al]([O]C=O)[O]C=O
inactive: outcome [1] | outcome [15] | outcome [2] | outcome [4] | outcome [5] | outcome [6] | Potency [7] | Potency [8] | outcome [9] | Potency [10] | Potency [11] | outcome [12] | max response [13] 5.61%

CCCCCC(C)O (centres undefined)
inactive: outcome [1] | outcome [15] | outcome [2] | outcome [4] | outcome [5] | Potency [7] | outcome [9] | Potency [10] | Potency [11] | max response [13] 6.06%

O=C(Cl)c1ccccc1[N+](=O)[O-]
inactive: outcome [1] | outcome [15] | outcome [2] | outcome [4] | outcome [6] | Potency [7] | Potency [8] | outcome [9] | Potency [10] | Potency [11] | outcome [12] | max response [13] 9.73% | Potency [14]

CCCCCC/C=C/C(=O)OC
inactive: outcome [1] | outcome [15] | outcome [2] | outcome [3] | outcome [4] | Potency [7] | Potency [8] | outcome [9] | Potency [11] | outcome [12]

CC(=O)CC(=O)OC(C)(C)C
inactive: outcome [1] | outcome [15] | outcome [2] | outcome [3] | outcome [5] | outcome [6] | Potency [7] | Potency [8] | outcome [9] | Potency [10] | Potency [11] | outcome [12] | max response [13] 1.26% | Potency [14]

O=[N+]([O-])c1c(Cl)cc(Cl)cc1Cl
inactive: outcome [1] | outcome [15] | outcome [3] | outcome [4] | outcome [6] | Potency [7] | Potency [8] | outcome [9] | Potency [11] | max response [13] -1.77%

CCCCOCC(C)O (centres undefined)
inactive: outcome [1] | outcome [15] | outcome [2] | outcome [4] | outcome [6] | Potency [7] | Potency [8] | outcome [9] | Potency [10] | Potency [11] | outcome [12] | max response [13] 10.5% | Potency [14]

C=C(C)c1cccc(C(C)(C)N=C=O)c1
inactive: outcome [1] | outcome [15] | outcome [2] | outcome [3] | outcome [4] | outcome [5] | outcome [6] | Potency [7] | Potency [8] | outcome [9] | Potency [10] | Potency [11] | max response [13] 3.52% | Potency [14]
